Assay results published in PubChem BioAssay (NCI).
Compounds without any hit were thinned out: in the full panel of roughly 79,000, 15% have a hit. Values without a mark were called inactive. Activity calls are given as the source filed them. Cut-off read from the data, not from the text of the source: active = growth inhibition above about 70%; inactive = the rest.

Tests used:
[1] = NCI Yeast Anticancer Drug Screen. Data for the rad50 strain (AID 155);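 note: 0% = growth of vehicle-only cultures of the same strain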; conditions: S. cerevisiae rad50 strain growth inhibition, active compounds read high
Summary of the method: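 Growth of the mutant yeast was measured after compound exposure and referenced to vehicle-treated cultures.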

[2] = NCI Yeast Anticancer Drug Screen. Data for the mec2-1 strain (AID 157); conditions: S. cerevisiae mec2-1 strain, active compounds read high
Summary of the method: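 Readout is yeast growth inhibition, normalised to vehicle-treated controls, in the mec2-1 strain exposed to compound.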

[3] = NCI Yeast Anticancer Drug Screen. Data for the sgs1 mgt1 strain (AID 161);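 note: 0% = growth of cultures given vehicle only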; conditions: S. cerevisiae sgs1 mgt1 strain, active compounds read high
Summary of the method: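 Percent growth inhibition was derived by comparing compound-exposed mutant yeast with vehicle-exposed cultures. The strain carries alterations in DNA damage repair.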

[4] = NCI Yeast Anticancer Drug Screen. Data for the cln2 rad14 strain (AID 165);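 note: 0% = growth equal to vehicle treated cultures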; conditions: S. cerevisiae cln2 rad14 strain, active compounds read high
Summary of the method: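 Relative to vehicle controls, growth inhibition of compound-treated cln2 rad14 yeast was recorded.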

[5] = NCI Yeast Anticancer Drug Screen. Data for the bub3 strain (AID 167); conditions: S. cerevisiae bub3 mutant strain, active compounds read high
Summary of the method: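 Whole-cell yeast assay. The mutant strain was incubated with compounds, and growth inhibition was determined by comparison with vehicle-treated cells.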

[6] = NCI Yeast Anticancer Drug Screen. Data for the mlh1 rad18 strain (AID 175); conditions: S. cerevisiae mlh1 rad18 strain growth inhibition, active compounds read high
Summary of the method: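 Test agents were incubated with a yeast strain of defined genotype (DNA damage repair defect). Inhibition of growth was derived by comparison with vehicle-exposed cultures.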

[7] = at 5.0 µM (retest, dose inferred, filed as 0.5)
[8] = at 50.0 µM (retest, dose inferred, filed as 5.0)

| SMILES | growth inhibition [1, 7] | growth inhibition [1, 8] | growth inhibition ([1]; at 50.0 µM) | growth inhibition [2, 7] | growth inhibition [2, 8] | growth inhibition ([2]; at 50.0 µM) | growth inhibition [3, 7] | growth inhibition [3, 8] | growth inhibition ([3]; at 50.0 µM) | growth inhibition [4, 7] | growth inhibition [4, 8] | growth inhibition ([4]; at 50.0 µM) | growth inhibition [5, 7] | growth inhibition [5, 8] | growth inhibition ([5]; at 50.0 µM) | growth inhibition [6, 7] | growth inhibition [6, 8] | growth inhibition ([6]; at 50.0 µM) |
| --- | --- | --- | --- | --- | --- | --- | --- | --- | --- | --- | --- | --- | --- | --- | --- | --- | --- | --- |
| O=[N+]([O-])c1ccc(SP(=S)(c2ccccc2)c2ccccc2)c([N+](=O)[O-])c1 | 7% | 97% (active) | 67.3% | 17% | 98% (active) | 48.3% | 30% | 98% (active) | 88.6% (active) | 5% | 96% (active) | 83.2% (active) | 9% | 98% (active) | 48% | 28% | 99% (active) | 70.5% (active) |
| C(=P(c1ccccc1)(c1ccccc1)c1ccccc1)[P+](c1ccccc1)(c1ccccc1)c1ccccc1.[Cl][Fe]([Cl])([Cl])[Br] | 98% (active) | 99% (active) | 99.5% (active) | 98% (active) | 99% (active) | 99.5% (active) | 99% (active) | 99% (active) | 99.5% (active) |  |  |  | 98% (active) | 99% (active) | 99.5% (active) |  |  |  |
| [Cl][Pt+2][Cl].[NH-]c1ccc([N+](=O)[O-])cc1[NH-] | 40% | 73% (active) | 63.8% | 27% | 62% | 75.7% (active) | 100% (active) | 94% (active) | 75.5% (active) | 99% (active) | 94% (active) | 54.6% | 100% (active) | 95% (active) | 68.3% | 58% | 79% (active) | 70.5% (active) |
| [N-]=[N+]=NS(=O)(=O)c1ccccc1S(=O)(=O)N=[N+]=[N-] | 13% | 99% (active) | 99.2% (active) | 8% | 100% (active) | 92.6% (active) | 9% | 99% (active) | 99.8% (active) | 67% | 99% (active) | 74.8% (active) |  |  |  | 18% | 99% (active) | 99.6% (active) |
| COc1cc(C2c3cc4c(cc3[C@@H](Nc3ccc([N+](=O)[O-])cc3)C3COC(=O)[C@H]23)OCO4)cc(OC)c1O (stereo partly drawn) | 96% (active) | 96% (active) | 84.4% (active) | 97% (active) | 97% (active) | 91% (active) | 49% | 98% (active) | 87.7% (active) | 22% | 97% (active) | 86.6% (active) |  |  |  | 95% (active) | 96% (active) | 88.5% (active) |
